# Active and inactive are the calls of the source.
# Legend:
# [1] = E. coli DRC41 culture turbidity changes, primary screen, E. coli filamentation inducer project, strain DRC41, OD650, 48 h (AID 1152);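 further: E. coli MC1000 strain DRC41 lacking acrAB efflux pump and sulA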; conditions: E. coli DRC41 (acrAB sulA), higher = more signal, called active from +8 up or from −8 down
# [2] = small-molecule binders of probe aLefty1, primary screen, biochemical, small-molecule microarray, 635/667 nm fluorescence (AID 1153); conditions: higher = more signal;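 further: score merges spot fluorescence with signal-to-noise ratio from the scanned slide images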
# [3] = PSAC antagonists in infected red cells, primary screen, cell-based, P. falciparum Indochina, OD700, 1 h (AID 1154); conditions: P. falciparum Indochina infected RBC osmotic lysis, higher = more signal, called active from +8 up or from −8 down
# [4] = PSAC antagonists in infected red cells, primary screen, cell-based, P. falciparum Indochina, OD700, 2 h (AID 1155);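 further: lysis reports solute entry through the parasite surface anion channel PSAC; channel blockers reduce lysis of infected cells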; conditions: P. falciparum Indochina infected erythrocytes, osmotic lysis OD700; higher = more signal, called active from +8 up or from −8 down
# [5] = osmotic lysis modulators in infected erythrocytes, primary screen, PSAC antagonist project, cell-based, P. falciparum Indochina, OD700, 3 h (AID 1156); conditions: higher = more signal, called active from +8 up or from −8 down
# [6] = PSAC antagonists in infected red cells, primary screen, cell-based, P. falciparum Indochina, OD700, 18 h (AID 1157); conditions: P. falciparum Indochina infected erythrocytes, osmotic lysis OD700, 18 h; higher = more signal, called active from +8 up or from −8 down
# [7] = modulators of S6 phosphorylation in cells, primary screen, cell-based, A549, cytoblot, luminescence, serum-stimulated (AID 1158); conditions: A549 phospho-S6 cytoblot, 5 h, higher = more signal;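 further: serum-stimulated A549 lung adenocarcinoma cells; signal is phosphorylated S6 detected by cytoblot immunostaining with HRP secondary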
# [8] = molecular target: NADPH oxidase 2 (Homo sapiens) (UniProt P04839); experiment: NOX2-dependent H2O2 signal modulators, primary screen, NOX inhibitor project, cell-based, HEK293-NOX2, PMA-stimulated, Amplex Red fluorescence (AID 1159); conditions: 45 min, higher = more signal, called active from +8 up or from −8 down; further: test concentration not given here
# Chain of NADPH oxidase 2 (Homo sapiens) (P04839 whole entry, looked up): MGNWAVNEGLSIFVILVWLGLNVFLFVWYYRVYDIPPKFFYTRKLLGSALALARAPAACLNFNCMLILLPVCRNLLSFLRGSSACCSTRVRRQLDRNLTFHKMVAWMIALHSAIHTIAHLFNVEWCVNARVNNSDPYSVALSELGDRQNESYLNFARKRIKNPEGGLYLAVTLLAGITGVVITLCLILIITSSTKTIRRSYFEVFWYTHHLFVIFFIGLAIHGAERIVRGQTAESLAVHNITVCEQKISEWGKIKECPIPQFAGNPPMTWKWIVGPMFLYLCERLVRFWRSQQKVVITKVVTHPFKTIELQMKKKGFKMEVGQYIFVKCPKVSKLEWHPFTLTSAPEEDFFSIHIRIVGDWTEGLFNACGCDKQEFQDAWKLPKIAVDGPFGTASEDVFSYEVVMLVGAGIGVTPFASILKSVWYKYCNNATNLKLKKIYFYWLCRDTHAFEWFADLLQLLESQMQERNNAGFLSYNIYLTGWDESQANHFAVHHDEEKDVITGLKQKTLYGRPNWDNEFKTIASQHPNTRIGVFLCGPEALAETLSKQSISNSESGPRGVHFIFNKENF
# [9] = molecular target: NADPH oxidase 4 (Homo sapiens) (UniProt Q9NPH5); experiment: NOX4-dependent H2O2 signal modulators, primary screen, NOX inhibitor project, cell-based, HEK293-NOX4, tetracycline-induced, Amplex Red fluorescence (AID 1160); conditions: 45 min, higher = more signal, called active from +8 up or from −8 down
# Chain of NADPH oxidase 4 (Homo sapiens) (Q9NPH5 whole entry, looked up): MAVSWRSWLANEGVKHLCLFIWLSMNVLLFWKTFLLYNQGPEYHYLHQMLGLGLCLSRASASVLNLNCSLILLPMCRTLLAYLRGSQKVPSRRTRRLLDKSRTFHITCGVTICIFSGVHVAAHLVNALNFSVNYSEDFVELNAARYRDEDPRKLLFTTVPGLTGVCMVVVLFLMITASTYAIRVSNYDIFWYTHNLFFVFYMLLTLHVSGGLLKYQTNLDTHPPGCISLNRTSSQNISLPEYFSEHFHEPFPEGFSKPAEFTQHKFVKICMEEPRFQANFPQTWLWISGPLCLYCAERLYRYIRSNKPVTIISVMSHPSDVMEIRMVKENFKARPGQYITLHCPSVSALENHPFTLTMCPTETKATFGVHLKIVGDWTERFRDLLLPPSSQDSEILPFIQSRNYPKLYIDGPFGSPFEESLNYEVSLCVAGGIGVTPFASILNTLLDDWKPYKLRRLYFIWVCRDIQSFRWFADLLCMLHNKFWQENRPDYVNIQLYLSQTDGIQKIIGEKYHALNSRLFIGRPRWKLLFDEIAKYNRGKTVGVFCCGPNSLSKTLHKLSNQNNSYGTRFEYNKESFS
# [10] = molecular target: NADPH oxidase 5 (Homo sapiens) (UniProt Q96PH1); experiment: NOX5-dependent H2O2 signal modulators, primary screen, NOX inhibitor project, cell-based, HEK293-NOX5, Amplex Red fluorescence (AID 1161); conditions: HEK293-NOX5, ionomycin, 45 min, higher = more signal
# Chain of NADPH oxidase 5 (Homo sapiens) (Q96PH1 whole entry, looked up): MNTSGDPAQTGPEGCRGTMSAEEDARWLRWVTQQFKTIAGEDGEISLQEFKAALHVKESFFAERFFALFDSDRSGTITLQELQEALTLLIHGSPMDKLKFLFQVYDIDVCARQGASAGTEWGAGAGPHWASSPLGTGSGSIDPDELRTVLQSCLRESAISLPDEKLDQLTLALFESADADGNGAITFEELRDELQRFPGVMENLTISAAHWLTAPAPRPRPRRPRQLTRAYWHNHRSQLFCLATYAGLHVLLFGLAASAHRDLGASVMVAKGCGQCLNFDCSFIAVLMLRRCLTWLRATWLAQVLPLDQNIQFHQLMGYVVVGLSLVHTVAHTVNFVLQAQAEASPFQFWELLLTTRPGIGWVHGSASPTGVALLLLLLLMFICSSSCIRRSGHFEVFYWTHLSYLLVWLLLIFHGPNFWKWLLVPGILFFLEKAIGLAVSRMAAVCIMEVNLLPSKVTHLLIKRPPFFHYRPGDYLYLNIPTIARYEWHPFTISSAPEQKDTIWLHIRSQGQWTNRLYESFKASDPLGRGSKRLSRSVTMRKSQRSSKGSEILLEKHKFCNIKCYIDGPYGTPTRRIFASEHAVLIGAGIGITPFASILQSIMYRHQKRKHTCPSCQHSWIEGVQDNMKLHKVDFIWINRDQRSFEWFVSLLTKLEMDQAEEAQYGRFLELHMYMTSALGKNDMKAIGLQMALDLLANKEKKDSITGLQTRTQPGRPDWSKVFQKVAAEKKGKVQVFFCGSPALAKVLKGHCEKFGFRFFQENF
SMILES,z-score [1],composite z-score [2],z-score [3],z-score [4],z-score [5],z-score [6],z-score [7],z-score [8],z-score [9],z-score [10]
COc1c(C)cc(-c2cc3c(c(Cc4ccccc4)n2)[Si](C(C)C)(C(C)C)OC3)cc1C,-1.01 (inactive),0.0004,0.613 (inactive),-0.172 (inactive),0.249 (inactive),0.189 (inactive),-0.671,-0.233 (inactive),0.243 (inactive),0.152
O=C1C[C@@](C(=O)NCC(F)(F)F)(c2ccc([N+](=O)[O-])cc2)[C@@H](c2ccc(CO)cc2)N1C1CCCCC1,-0.0786 (inactive),0.517,1.18 (inactive),-0.105 (inactive),1.29 (inactive),-0.0879 (inactive),-0.429,0.166 (inactive),0.24 (inactive),0.104
Cc1ccc(S[C@]2(C(=O)NCCN3CCOCC3)CC(=O)N(Cc3ccccc3C(F)(F)F)[C@@H]2c2ccc(CO)cc2I)cc1,0.0143 (inactive),0.114,4.93 (inactive),0.636 (inactive),2.03 (inactive),0.278 (inactive),0.155,2.82 (inactive),-0.659 (inactive),1.61
C#CCNC(=O)[C@H](Cc1ccccc1)NC(=O)[C@@H](N=[N+]=[N-])C(C)C,0.367 (inactive),-0.145,0.0059 (inactive),0.705 (inactive),0.0901 (inactive),0.405 (inactive),-0.52,0.291 (inactive),-0.18 (inactive),0.323
COc1ccc([Si](C)(C)[C@H]2[C@H](CC(=O)N3Cc4ccccc4C[C@H]3CO)O[C@@]3(C(=O)N(Cc4cccc(N5CCCCC5=O)c4)c4ccccc43)[C@@H]2C)cc1,-0.431 (inactive),0.0391,3.41 (inactive),0.966 (inactive),0.357 (inactive),0.549 (inactive),1.83,-0.508 (inactive),0.916 (inactive),-0.169
CC(C)CNC(=O)[C@@H]1c2ccccc2C(=O)N(Cc2cc(F)cc(C(F)(F)F)c2)[C@H]1c1ccc(CO)cc1,2.9 (inactive),0.0571,2.62 (inactive),0.649 (inactive),1.27 (inactive),-0.111 (inactive),0.207,-0.453 (inactive),0.967 (inactive),0.52
C=CC[C@@]1(C(=O)N2CCCCC2)N=C(c2ccc(OCCCO)cc2)O[C@@H]1c1ccccc1,0.659 (inactive),0.683,26.1 (active),11.4 (active),2.02 (inactive),1.97 (inactive),-0.499,-0.432 (inactive),0.174 (inactive),-1.66
COCCOC(=O)N1C(=O)[C@@]2(c3cc(C#CC4(O)CCCCCC4)ccc31)[C@H](C(N)=O)[C@H]1C(=O)O[C@H](c3ccccc3)[C@H](c3ccccc3)N1[C@@H]2c1ccccc1OCCO,0.127 (inactive),-1.03,4.94 (inactive),2.11 (inactive),3.54 (inactive),1.62 (inactive),0.563,2.63 (inactive),0.164 (inactive),0.38
COC(=O)[C@H](Cc1ccccc1)N1CC(/C=C/C2CC2)=C[C@@H]1[C@@H](O)Cc1ccccc1,0.974 (inactive),0.0082,1.97 (inactive),0.189 (inactive),-0.427 (inactive),0.401 (inactive),0.306,-0.193 (inactive),0.058 (inactive),0.424
C=CCOC(=O)[C@@H]1[C@H]2C(=O)O[C@H](c3ccccc3)[C@H](c3ccccc3)N2[C@H](c2ccc(OCCOC(=O)[C@H]3C[C@H]4C(=O)N[C@@H](CCCC[N+](C)(C)C)C(=O)N4[C@H]3c3ccc(O)cc3)cc2)[C@@]12C(=O)Nc1ccc(I)cc12,-0.451 (inactive),0.113,2.42 (inactive),1.57 (inactive),0.511 (inactive),0.792 (inactive),-0.281,1.4 (inactive),1.06 (inactive),1.24
COC(=O)C1(Cc2ccccc2)C=C2C(=C(c3ccccc3)C(=O)C2C)CN1 (stereo not given),-1.38 (inactive),1.23,2.11 (inactive),-0.0273 (inactive),0.423 (inactive),0.298 (inactive),0.208,-0.66 (inactive),-3.74 (inactive),-3.29
O=C1O[C@@H](c2ccccc2)[C@@H](c2ccccc2)N2[C@@H](c3ccccc3OCCO)[C@]3(C(=O)Nc4ccc(C#CCCO)cc43)[C@@H](C(=O)N3CCN(c4ncccn4)CC3)[C@H]12,0.255 (inactive),0.0927,2.58 (inactive),1.27 (inactive),-1.09 (inactive),0.418 (inactive),-0.531,1.3 (inactive),-0.686 (inactive),0.272
CCCc1cccc(=O)o1,-0.228 (inactive),0.042,0.342 (inactive),-0.831 (inactive),-0.832 (inactive),-1.23 (inactive),0.274,0.685 (inactive),-0.173 (inactive),0.173
[N-]=[N+]=NCc1ccccc1C[C@@]1(C(=O)NCCN2CCOCC2)N=C(c2ccc(OCCCO)cc2)O[C@@H]1c1ccccc1N=[N+]=[N-],-0.337 (inactive),0.534,31.3 (active),27.4 (active),2.72 (inactive),2.46 (inactive),1.17,-3.58 (inactive),-1.36 (inactive),-2.32
CC1CC/C=C\[C@H]2OC34C=CCN(c5ccc6ccccc6c5)C(=O)[C@H]3N(C(CO)C(C)C)C(=O)[C@@H]4C2C(=O)O1 (stereo not given in full),-0.488 (inactive),0.245,4.35 (inactive),1.06 (inactive),1.01 (inactive),0.674 (inactive),-0.526,1.49 (inactive),-0.0631 (inactive),1.68
NC(=O)NCC#Cc1ccc2c(c1)[C@]1(C(=O)N2)[C@H](C(=O)O)[C@H]2C(=O)O[C@H](c3ccccc3)[C@H](c3ccccc3)N2[C@@H]1c1ccccc1OCCO,3.32 (inactive),0.73,-1.21 (inactive),-1.81 (inactive),-3.99 (inactive),-2.67 (inactive),2.78,2.1 (inactive),0.786 (inactive),-0.188
CC(C)(C)OC(=O)CC[C@]1(C(=O)N2CCOCC2)N=C(c2ccc(OCCCO)cc2)O[C@H]1c1ccccc1,1.12 (inactive),0.0468,22.9 (active),5.18 (inactive),1.05 (inactive),0.815 (inactive),-0.208,-0.291 (inactive),-0.457 (inactive),-0.474
CCOC(=O)C1=CC[C@@H](c2ccccc2)N(S(=O)(=O)c2ccc(C)cc2)C1,-1.46 (inactive),0.638,2.45 (inactive),0.596 (inactive),0.517 (inactive),0.509 (inactive),-0.506,-0.0336 (inactive),-1.44 (inactive),-1.63
O=C(O)[C@H]1C[C@H]2C(=O)N3CCC[C@H]3C(=O)N2[C@H]1c1cccc(OCCO)c1,0.71 (inactive),-0.017,6.65 (inactive),1.08 (inactive),-1.69 (inactive),0.619 (inactive),0.557,-0.117 (inactive),-0.0548 (inactive),1.24
CCOC(=O)C[C@H]1[C@H](OC(=O)c2ccc(-c3ccccc3)cc2)[C@@H](NC(=O)c2ccc3ccccc3n2)c2cc(OCCCO)ccc2N1C(=O)c1ccccc1,-0.715 (inactive),0.0367,0.18 (inactive),-0.168 (inactive),-0.571 (inactive),0.261 (inactive),0.893,-0.59 (inactive),-1.72 (inactive),-1.04
CC(C)CCC[C@@H](C)[C@H]1CC[C@@]2(C)C3=C(CC[C@]12C)[C@@]1(C)CC[C@H](OC(=O)c2ccc(Br)cc2)C(C)(C)C1CC3 (stereo not given in full),3.37 (inactive),-0.0559,-0.571 (inactive),-0.957 (inactive),-0.149 (inactive),-2.39 (inactive),1.62,-1.07 (inactive),0.175 (inactive),0.929
CCOC(=O)C1=CC[C@@H](c2cc(Cl)ccc2Cl)N(S(=O)(=O)c2ccc(C)cc2)[C@H]1c1ccc(OC)cc1,-0.718 (inactive),0.369,2.98 (inactive),1.92 (inactive),0.926 (inactive),0.826 (inactive),-0.371,0.28 (inactive),-0.51 (inactive),0.465
CCOc1cc(C(O)C2C=CC3C(=O)N(C)C(=O)C3N2N2CCCCC2)ccc1O (stereo not given),-0.794 (inactive),0.267,1.5 (inactive),1.66 (inactive),0.0675 (inactive),1.12 (inactive),-0.599,-1.96 (inactive),-3.83 (inactive),-3.11
CCCCN1CC=CC23O[C@@H]4C=CCOC(=O)[C@@H]4[C@H]2C(=O)N(C(C)CO)[C@@H]3C1=O (stereo not given in full),-0.65 (inactive),-0.045,0.596 (inactive),-0.404 (inactive),0.436 (inactive),0.111 (inactive),-0.163,0.953 (inactive),0.56 (inactive),1.51
C=CCN1C(=O)[C@@]2(O[C@@H](CCO)[C@H]([Si](C)(C)c3ccc(OC)cc3)[C@H]2C)c2cc(N3C(=O)c4ccccc4Oc4ccccc43)ccc21,1.88 (inactive),-0.147,24.4 (active),8.39 (active),0.332 (inactive),2.07 (inactive),0.502,-0.946 (inactive),0.757 (inactive),-0.54
Cc1ccc(F)cc1S(=O)(=O)N[C@@H]1CCN(Cc2ccc(OC(C)C)cc2)C1,-19.2 (active),-0.186,2.14 (inactive),0.45 (inactive),-0.11 (inactive),0.673 (inactive),-0.157,-0.681 (inactive),-0.987 (inactive),-1.62
